# Assay results: paper PMC7862700, “An all-to-all approach to the identification of sequence-specific readers for epigenetic DNA modifications on cytosine”
# Tests used:
# Assay in all cases: DAPPL (digital affinity profiling via proximity ligation, sequencing); 10 mM Tris-HCl pH 7.5, 50 mM NaCl, 1 mM DTT, 4% glycerol, room temperature, 30 min; GST-TFs on glutathione beads, 16-mer random dsDNA library, 0.1% formaldehyde crosslink after washing; high values mean tight binding
# FLI1 = target: T1, FLI1 (Homo sapiens, UniProt Q01543 1-452); conditions: protein: recombinant; tags: N-terminal GST; dsDNA, one strand shown
# T1 sequence: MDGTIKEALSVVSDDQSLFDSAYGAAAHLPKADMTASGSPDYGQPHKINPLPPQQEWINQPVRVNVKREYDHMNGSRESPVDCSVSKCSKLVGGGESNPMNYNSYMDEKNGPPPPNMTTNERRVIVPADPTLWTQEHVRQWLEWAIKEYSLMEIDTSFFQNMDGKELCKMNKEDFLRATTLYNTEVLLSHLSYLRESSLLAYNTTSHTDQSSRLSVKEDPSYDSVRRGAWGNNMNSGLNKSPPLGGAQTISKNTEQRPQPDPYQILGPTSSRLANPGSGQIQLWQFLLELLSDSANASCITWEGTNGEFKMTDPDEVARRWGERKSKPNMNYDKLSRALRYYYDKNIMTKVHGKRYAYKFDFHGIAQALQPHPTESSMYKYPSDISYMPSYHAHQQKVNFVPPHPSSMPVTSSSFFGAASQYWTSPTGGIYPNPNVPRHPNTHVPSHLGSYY
# How it was run: (§1)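 Pools were built from human transcription factors expressed in yeast as GST fusions, captured on glutathione beads and DNA-barcoded, along with a tag-only sample. Incubation with 200 nmole of a 16-mer random double-stranded DNA library lasted 30 min at room temperature in Tris/NaCl/DTT/glycerol buffer, and was followed by washing, 0.1% formaldehyde crosslinking, proximity ligation, PCR amplification and Illumina NextSeq500 sequencing. Binding signal is the quotient of each hexamer's read frequency for a factor and its frequency for the tag-only sample.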
# ELK1 = target: T2, ELK1 (Homo sapiens, UniProt P19419 1-428); conditions: protein: recombinant; tags: N-terminal GST; dsDNA, one strand shown
# T2 sequence: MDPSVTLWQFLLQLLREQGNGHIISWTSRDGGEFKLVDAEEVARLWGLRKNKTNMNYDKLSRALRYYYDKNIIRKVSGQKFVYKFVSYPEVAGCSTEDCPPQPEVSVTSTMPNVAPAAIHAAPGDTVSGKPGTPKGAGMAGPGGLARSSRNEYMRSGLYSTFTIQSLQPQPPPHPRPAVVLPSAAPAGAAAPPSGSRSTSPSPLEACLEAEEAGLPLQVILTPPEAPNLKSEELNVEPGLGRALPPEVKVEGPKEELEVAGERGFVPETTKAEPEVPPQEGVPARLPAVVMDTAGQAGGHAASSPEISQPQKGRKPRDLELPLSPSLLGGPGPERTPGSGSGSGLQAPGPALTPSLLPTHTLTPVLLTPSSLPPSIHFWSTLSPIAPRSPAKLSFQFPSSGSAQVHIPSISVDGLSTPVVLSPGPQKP
# How it was run: as §1
# GABPA = target: T3, GABPA (Homo sapiens, UniProt Q06546 1-454); conditions: protein: recombinant; tags: N-terminal GST; dsDNA, one strand shown
# T3 sequence: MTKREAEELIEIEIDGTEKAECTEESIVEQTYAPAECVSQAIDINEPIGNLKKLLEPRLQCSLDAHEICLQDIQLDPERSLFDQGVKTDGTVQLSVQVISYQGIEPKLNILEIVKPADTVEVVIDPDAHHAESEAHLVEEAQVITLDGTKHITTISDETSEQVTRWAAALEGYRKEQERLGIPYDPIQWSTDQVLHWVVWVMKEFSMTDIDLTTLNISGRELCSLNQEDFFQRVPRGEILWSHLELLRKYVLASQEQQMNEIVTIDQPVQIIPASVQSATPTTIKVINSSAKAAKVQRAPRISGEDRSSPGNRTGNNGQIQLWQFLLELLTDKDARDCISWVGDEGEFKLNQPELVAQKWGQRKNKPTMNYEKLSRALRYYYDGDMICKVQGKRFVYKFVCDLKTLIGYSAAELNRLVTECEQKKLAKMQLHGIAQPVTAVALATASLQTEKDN
# How it was run: as §1
# ERG = target: T4, ERG (Homo sapiens, UniProt P11308 1-479); conditions: protein: recombinant; tags: N-terminal GST; dsDNA, one strand shown
# T4 sequence: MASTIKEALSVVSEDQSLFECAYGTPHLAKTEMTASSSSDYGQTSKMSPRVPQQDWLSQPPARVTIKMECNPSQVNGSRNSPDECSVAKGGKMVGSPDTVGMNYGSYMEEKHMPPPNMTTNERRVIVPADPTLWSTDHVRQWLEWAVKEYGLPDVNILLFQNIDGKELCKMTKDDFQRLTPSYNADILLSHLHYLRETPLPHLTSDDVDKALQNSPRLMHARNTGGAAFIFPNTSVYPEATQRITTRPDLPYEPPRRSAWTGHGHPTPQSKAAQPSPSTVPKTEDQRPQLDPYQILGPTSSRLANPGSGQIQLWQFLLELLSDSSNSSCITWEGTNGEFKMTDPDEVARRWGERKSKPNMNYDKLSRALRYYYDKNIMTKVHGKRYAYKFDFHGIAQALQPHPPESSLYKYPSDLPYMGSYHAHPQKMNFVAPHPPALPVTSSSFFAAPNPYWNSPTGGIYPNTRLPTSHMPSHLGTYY
# How it was run: as §1
# ELF1 = ELF1 (Homo sapiens, UniProt P32519 1-619); conditions: protein: recombinant; tags: N-terminal GST; dsDNA, one strand shown
# Sequence of ELF1 (P32519 whole entry): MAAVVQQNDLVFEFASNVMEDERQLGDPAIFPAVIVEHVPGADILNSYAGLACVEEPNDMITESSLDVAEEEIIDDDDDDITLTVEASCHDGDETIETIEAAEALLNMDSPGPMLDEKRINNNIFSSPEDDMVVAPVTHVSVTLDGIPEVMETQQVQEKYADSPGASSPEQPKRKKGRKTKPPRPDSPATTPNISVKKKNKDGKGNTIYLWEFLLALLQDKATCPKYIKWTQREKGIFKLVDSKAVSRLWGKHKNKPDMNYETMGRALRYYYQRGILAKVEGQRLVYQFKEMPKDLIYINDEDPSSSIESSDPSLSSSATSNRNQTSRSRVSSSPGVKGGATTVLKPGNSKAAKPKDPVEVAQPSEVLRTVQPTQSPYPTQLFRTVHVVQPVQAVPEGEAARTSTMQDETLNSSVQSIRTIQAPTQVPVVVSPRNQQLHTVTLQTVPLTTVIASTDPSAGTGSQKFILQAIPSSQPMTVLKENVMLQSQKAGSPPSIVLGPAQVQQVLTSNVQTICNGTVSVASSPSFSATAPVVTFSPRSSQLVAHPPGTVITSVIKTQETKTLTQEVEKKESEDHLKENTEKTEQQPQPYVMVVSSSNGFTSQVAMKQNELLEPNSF
# How it was run: as §1
# EHF = target: T5, EHF (Homo sapiens, UniProt Q9NZC4 1-300); conditions: protein: recombinant; tags: N-terminal GST; dsDNA, one strand shown
# T5 sequence: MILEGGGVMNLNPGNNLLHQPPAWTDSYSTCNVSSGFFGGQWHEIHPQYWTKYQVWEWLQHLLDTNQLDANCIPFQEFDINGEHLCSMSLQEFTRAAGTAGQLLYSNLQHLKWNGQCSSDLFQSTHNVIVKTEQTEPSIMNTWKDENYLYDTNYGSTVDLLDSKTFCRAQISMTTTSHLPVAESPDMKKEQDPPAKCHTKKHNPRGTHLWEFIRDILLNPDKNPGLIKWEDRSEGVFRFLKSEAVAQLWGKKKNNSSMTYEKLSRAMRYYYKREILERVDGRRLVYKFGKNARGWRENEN
# How it was run: as §1
# SPI1 = SPI1 (Homo sapiens, UniProt P17947 1-270); conditions: protein: recombinant; tags: N-terminal GST; dsDNA, one strand shown
# How it was run: as §1
# SPIB = SPIB (Homo sapiens, UniProt Q01892 1-262); conditions: protein: recombinant; tags: N-terminal GST; dsDNA, one strand shown
# Sequence of SPIB (Q01892 whole entry): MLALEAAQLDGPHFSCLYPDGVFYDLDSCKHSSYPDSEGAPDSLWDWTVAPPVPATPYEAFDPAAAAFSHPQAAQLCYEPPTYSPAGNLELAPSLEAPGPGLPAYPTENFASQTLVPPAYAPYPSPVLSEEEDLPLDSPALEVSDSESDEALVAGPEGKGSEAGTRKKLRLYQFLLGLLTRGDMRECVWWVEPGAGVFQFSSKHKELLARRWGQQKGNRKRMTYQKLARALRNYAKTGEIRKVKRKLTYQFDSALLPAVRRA
# How it was run: as §1
# ELK3 = target: T6, ELK3 (Homo sapiens, UniProt P41970 1-407); conditions: protein: recombinant; tags: N-terminal GST; dsDNA, one strand shown
# T6 sequence: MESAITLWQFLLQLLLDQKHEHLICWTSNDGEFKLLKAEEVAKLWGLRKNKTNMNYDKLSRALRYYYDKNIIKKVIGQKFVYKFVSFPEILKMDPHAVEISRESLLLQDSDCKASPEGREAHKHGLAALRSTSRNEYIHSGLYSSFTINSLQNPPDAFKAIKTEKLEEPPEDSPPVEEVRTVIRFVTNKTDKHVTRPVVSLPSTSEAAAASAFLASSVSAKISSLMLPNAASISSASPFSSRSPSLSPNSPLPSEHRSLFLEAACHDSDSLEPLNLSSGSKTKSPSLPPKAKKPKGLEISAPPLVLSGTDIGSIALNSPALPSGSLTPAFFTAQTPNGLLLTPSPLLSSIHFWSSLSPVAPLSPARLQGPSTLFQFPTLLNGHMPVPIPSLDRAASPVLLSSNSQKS
# How it was run: as §1
# FEV = target: T7, FEV (Homo sapiens, UniProt Q99581 1-238); conditions: protein: recombinant; tags: N-terminal GST; dsDNA, one strand shown
# T7 sequence: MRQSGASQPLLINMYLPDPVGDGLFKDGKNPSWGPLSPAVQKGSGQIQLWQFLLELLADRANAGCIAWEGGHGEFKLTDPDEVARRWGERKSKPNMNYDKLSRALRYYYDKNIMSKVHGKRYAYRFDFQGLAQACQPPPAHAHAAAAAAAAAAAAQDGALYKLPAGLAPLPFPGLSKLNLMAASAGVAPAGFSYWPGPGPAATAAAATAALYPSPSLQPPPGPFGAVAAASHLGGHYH
# How it was run: as §1
# ETV5 = ETV5 (Homo sapiens, UniProt P41161 1-510); conditions: protein: recombinant; tags: N-terminal GST; dsDNA, one strand shown
# Sequence of ETV5 (P41161 whole entry): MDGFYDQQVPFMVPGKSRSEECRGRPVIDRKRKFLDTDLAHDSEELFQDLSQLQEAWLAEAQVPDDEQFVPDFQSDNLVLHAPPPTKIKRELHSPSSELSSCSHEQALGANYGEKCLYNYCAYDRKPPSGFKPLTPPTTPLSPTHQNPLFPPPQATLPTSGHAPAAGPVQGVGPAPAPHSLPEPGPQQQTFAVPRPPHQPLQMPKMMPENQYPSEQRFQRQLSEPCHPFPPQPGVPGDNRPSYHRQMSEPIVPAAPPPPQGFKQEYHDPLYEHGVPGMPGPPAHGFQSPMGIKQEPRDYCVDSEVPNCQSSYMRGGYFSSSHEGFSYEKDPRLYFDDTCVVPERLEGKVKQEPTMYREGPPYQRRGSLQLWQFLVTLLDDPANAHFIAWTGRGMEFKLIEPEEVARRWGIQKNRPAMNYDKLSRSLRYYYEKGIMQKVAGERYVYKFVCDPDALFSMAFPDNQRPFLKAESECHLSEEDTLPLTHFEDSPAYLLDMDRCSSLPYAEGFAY
# How it was run: as §1
# HSF1 = HSF1 (Homo sapiens, UniProt Q00613 1-529); conditions: protein: recombinant; tags: N-terminal GST; chain copies: 3; dsDNA, one strand shown
# Sequence of HSF1 (Q00613 whole entry): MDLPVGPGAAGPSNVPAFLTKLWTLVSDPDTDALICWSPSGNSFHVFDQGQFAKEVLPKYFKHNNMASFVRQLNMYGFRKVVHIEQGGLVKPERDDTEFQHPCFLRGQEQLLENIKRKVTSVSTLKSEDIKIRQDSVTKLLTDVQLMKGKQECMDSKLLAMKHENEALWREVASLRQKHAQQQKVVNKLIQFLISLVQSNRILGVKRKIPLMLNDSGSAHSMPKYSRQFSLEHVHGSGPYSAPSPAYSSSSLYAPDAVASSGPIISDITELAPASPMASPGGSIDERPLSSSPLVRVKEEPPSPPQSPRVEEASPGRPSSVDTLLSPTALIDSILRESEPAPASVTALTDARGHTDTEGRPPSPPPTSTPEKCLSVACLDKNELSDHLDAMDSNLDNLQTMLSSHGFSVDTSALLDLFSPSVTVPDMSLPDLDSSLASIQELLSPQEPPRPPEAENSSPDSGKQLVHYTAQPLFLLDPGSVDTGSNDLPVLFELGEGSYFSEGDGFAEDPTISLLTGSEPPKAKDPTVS
# How it was run: as §1
# SPIC = target: T8, SPIC (Homo sapiens, UniProt Q8N5J4 1-248); conditions: protein: recombinant; tags: N-terminal GST; dsDNA, one strand shown
# T8 sequence: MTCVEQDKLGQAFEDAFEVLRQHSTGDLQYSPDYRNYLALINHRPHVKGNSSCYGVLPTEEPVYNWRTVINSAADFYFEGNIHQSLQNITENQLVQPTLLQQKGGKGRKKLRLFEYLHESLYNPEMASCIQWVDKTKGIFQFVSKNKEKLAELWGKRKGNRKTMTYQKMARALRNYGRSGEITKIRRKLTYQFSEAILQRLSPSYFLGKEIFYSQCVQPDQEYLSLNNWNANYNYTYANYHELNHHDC
# How it was run: as §1
# ELF4 = ELF4 (Homo sapiens, UniProt Q99607 1-663); conditions: protein: recombinant; tags: N-terminal GST; dsDNA, one strand shown
# Sequence of ELF4 (Q99607 whole entry): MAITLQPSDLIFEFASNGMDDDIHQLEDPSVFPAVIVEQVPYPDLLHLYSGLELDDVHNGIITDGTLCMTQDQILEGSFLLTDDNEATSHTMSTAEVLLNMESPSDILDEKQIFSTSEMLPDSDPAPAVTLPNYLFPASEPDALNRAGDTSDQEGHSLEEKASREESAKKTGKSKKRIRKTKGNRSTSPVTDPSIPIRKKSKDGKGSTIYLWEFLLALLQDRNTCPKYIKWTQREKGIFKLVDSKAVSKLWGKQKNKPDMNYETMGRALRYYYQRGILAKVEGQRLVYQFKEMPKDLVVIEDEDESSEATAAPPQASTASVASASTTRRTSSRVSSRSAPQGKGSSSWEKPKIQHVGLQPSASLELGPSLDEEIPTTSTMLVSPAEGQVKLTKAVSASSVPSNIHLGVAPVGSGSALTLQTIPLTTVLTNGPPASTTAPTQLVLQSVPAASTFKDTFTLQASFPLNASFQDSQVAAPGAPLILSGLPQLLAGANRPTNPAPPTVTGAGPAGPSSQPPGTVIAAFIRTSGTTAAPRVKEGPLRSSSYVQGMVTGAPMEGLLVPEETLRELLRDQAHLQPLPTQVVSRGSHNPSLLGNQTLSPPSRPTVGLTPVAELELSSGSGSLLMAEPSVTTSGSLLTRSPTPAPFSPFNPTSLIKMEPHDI
# How it was run: as §1
# ELK4 = target: T9, ELK4 (Homo sapiens, UniProt P28324-2 1-405); conditions: protein: recombinant; tags: N-terminal GST; dsDNA, one strand shown
# T9 sequence: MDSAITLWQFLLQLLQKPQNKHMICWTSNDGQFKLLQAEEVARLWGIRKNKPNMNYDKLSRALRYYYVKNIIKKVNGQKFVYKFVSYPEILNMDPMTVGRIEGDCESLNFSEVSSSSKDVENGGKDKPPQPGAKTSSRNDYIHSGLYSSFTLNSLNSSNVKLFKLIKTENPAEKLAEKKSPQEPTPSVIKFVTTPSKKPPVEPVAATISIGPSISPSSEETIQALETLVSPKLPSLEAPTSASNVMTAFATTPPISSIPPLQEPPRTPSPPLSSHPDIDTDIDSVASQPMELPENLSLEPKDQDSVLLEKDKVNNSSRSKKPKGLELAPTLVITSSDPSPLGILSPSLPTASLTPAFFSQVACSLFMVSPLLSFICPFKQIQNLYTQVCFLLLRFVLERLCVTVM
# How it was run: as §1
# ETV2 = target: T10, ETV2 (Homo sapiens, UniProt O00321 1-342); conditions: protein: recombinant; tags: N-terminal GST; dsDNA, one strand shown
# T10 sequence: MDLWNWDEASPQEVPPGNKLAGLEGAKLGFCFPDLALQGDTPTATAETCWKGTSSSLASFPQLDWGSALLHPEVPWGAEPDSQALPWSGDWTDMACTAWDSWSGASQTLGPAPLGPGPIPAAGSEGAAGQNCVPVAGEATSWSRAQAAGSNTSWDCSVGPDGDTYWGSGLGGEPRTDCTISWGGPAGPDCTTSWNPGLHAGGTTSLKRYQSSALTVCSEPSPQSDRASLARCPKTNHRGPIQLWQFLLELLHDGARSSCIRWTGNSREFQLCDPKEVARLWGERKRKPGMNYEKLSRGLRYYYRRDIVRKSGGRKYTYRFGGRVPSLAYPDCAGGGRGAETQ
# How it was run: as §1
# ELF3 = target: T11, ELF3 (Homo sapiens, UniProt P78545 1-371); conditions: protein: recombinant; tags: N-terminal GST; dsDNA, one strand shown
# T11 sequence: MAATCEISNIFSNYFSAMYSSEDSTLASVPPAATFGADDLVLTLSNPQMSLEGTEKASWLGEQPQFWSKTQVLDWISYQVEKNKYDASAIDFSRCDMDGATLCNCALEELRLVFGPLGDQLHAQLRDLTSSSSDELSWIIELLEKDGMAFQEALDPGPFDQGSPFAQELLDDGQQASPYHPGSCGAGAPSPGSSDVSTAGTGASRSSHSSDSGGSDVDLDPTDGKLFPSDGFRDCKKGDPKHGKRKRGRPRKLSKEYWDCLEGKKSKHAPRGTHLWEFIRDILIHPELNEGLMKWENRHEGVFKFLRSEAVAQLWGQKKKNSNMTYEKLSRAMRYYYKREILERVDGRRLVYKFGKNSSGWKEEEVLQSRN
# How it was run: as §1
# CRX = CRX (Homo sapiens, UniProt O43186 1-299); conditions: protein: recombinant; tags: N-terminal GST; dsDNA, one strand shown
# Sequence of CRX (O43186 whole entry): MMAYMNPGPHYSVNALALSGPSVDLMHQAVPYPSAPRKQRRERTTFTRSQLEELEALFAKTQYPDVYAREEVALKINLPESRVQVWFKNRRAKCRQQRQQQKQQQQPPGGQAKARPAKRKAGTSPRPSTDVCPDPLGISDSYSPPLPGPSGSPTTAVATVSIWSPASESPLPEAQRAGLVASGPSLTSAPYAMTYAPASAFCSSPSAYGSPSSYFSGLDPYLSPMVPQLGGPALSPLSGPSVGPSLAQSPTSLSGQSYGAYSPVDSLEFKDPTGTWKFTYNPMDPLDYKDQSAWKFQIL
# How it was run: as §1
sequence,measurement,setting,value
TGATAT,binding signal,FLI1,"1.13 fold enrichment (6-mer frequency, TF over GST control)"
same,binding signal,ELK1,"1.11 fold enrichment (6-mer frequency, TF over GST control)"
same,binding signal,GABPA,"1.15 fold enrichment (6-mer frequency, TF over GST control)"
same,binding signal,ERG,"1.12 fold enrichment (6-mer frequency, TF over GST control)"
same,binding signal,ELF1,"1.11 fold enrichment (6-mer frequency, TF over GST control)"
same,binding signal,EHF,"1.08 fold enrichment (6-mer frequency, TF over GST control)"
same,binding signal,SPI1,"1.08 fold enrichment (6-mer frequency, TF over GST control)"
same,binding signal,SPIB,"1.05 fold enrichment (6-mer frequency, TF over GST control)"
same,binding signal,ELK3,"1 fold enrichment (6-mer frequency, TF over GST control)"
same,binding signal,FEV,"1.07 fold enrichment (6-mer frequency, TF over GST control)"
same,binding signal,ETV5,"1.1 fold enrichment (6-mer frequency, TF over GST control)"
same,binding signal,HSF1,"1.01 fold enrichment (6-mer frequency, TF over GST control)"
same,binding signal,SPIC,"1.05 fold enrichment (6-mer frequency, TF over GST control)"
same,binding signal,ELF4,"1.12 fold enrichment (6-mer frequency, TF over GST control)"
same,binding signal,ELK4,"1.14 fold enrichment (6-mer frequency, TF over GST control)"
same,binding signal,ETV2,"1.21 fold enrichment (6-mer frequency, TF over GST control)"
same,binding signal,ELF3,"1.04 fold enrichment (6-mer frequency, TF over GST control)"
same,binding signal,CRX,"1.08 fold enrichment (6-mer frequency, TF over GST control)"
